From PubChem BioAssay (EPA / NIEHS)
Activity calls are given as the source filed them. Rule for the calls: active = hit-call score of the fitted dose curve at least 0.9, where 1 is the maximum; inactive = score below 0.9.

Experiment: ATG_CMV_CIS: Attagene CIS-FACTORIAL HepG2 Assay for human CMV (Internal Marker) (AID 2282928);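 note: endpoint acts as a background internal control marker rather than a target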
Details: HepG2 CMV promoter reporter, transcription factor profiling; actives raise or lower the signal
Method in brief: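 CMV internal-marker background readout in transiently transfected HepG2 cells bearing cis-regulated reporter units. Reporter mRNA is measured 24 h after dosing by RT-PCR and capillary electrophoresis, with bidirectional fitting against DMSO.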

Compound	outcome	AC50
C1=COCCC1	inactive	–
NC(=O)c1cccnc1	inactive	–
COC(=O)c1cccc(C(=O)OC)c1	inactive	–
CC(C)(O)CCc1ccccc1	inactive	–
NNC(=O)OCc1ccccc1	inactive	–
CC(CO)c1ccccc1 (stereo not drawn)	inactive	–
CCCCCC1CCC(=O)O1 (stereo not drawn)	inactive	–
c1ccc2scnc2c1	inactive	–
C=C1CC/C=C(\C)CC[C@@H]2[C@@H]1CC2(C)C	–	42.4 µM (active)
CC/C=C\CCOC(C)OCC (stereo not drawn)	inactive	–
C=C(C)C(N)=O	inactive	–
CC1=CC[C@@H]2C[C@H]1C2(C)C	inactive	–
CCCCCCCCOC(=O)c1ccc(O)cc1	inactive	–
CC(C)(C)c1ccc(S)cc1	inactive	–
CCOC(=O)C(=O)OCC	inactive	–
C1CCCNCC1	inactive	–
CCCCCCC(C)O (stereo not drawn)	inactive	–

Compound	outcome	AC50
CC1(C)CC(N)CC(C)(CN)C1 (stereo not drawn)	inactive	–
CN1CCc2cccc3c2[C@H]1Cc1ccc(O)c(O)c1-3	–	5.76 µM (active)
CCCCOCCOCCO	inactive	–
CCn1cc(C(=O)O)c(=O)c2ccc(C)nc21	inactive	–
C=CC(=O)OCC(CO)(COC(=O)C=C)COC(=O)C=C	–	5.31 µM (active)
CC/C=C\CCOC(=O)C(C)C	inactive	–
Nc1ccn([C@H]2CC[C@@H](CO)O2)c(=O)n1	inactive	–
CC(=O)OCC=C(C)CCC=C(C)CCC=C(C)C	–	63.2 µM (active)
NC(N)=S	inactive	–
CC(=O)C1C(=O)C=C(C)OC1=O (stereo not drawn)	inactive	–
CC(C)CCOC(=O)CC(C)C	inactive	–
CC(C)=CC(=O)O	inactive	–
CCCCCc1cccc(=O)o1	inactive	–
CCO[Si](CCC#N)(OCC)OCC	inactive	–
CC(C)COC(=O)c1ccccc1O	inactive	–
O=C(C=Cc1ccccc1)OCCCc1ccccc1	inactive	–
O=C1CCC(=O)N1	inactive	–

Experiment: ATG_DR4_LXR_CIS: Attagene CIS-FACTORIAL HepG2 Assay for human Liver X Receptor (LXR), DR4 submotif (AID 2282929)
Details: HepG2 Attagene DR4 cis-reporter, mRNA transcription; actives raise or lower the signal
Method in brief: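 After transient transfection with multiplexed cis-promoter reporter units, HepG2 cells received test chemicals for 24 h. Reporter mRNA induction, detected by fluorescence after RT-PCR and capillary electrophoresis, was scored relative to DMSO.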

Compound	outcome	AC50
C1=COCCC1	inactive	–
NC(=O)c1cccnc1	inactive	–
COC(=O)c1cccc(C(=O)OC)c1	inactive	–
CC(C)(O)CCc1ccccc1	inactive	–
NNC(=O)OCc1ccccc1	inactive	–
CC(CO)c1ccccc1 (stereo not drawn)	inactive	–
CCCCCC1CCC(=O)O1 (stereo not drawn)	inactive	–
c1ccc2scnc2c1	inactive	–
C=C1CC/C=C(\C)CC[C@@H]2[C@@H]1CC2(C)C	–	61.3 µM (active)
CC/C=C\CCOC(C)OCC (stereo not drawn)	inactive	–
C=C(C)C(N)=O	inactive	–
CC1=CC[C@@H]2C[C@H]1C2(C)C	inactive	–
CCCCCCCCOC(=O)c1ccc(O)cc1	inactive	–
CC(C)(C)c1ccc(S)cc1	inactive	–
CCOC(=O)C(=O)OCC	inactive	–
C1CCCNCC1	inactive	–
CCCCCCC(C)O (stereo not drawn)	inactive	–

Compound	outcome	AC50
CC1(C)CC(N)CC(C)(CN)C1 (stereo not drawn)	inactive	–
CN1CCc2cccc3c2[C@H]1Cc1ccc(O)c(O)c1-3	–	18.8 µM (active)
CCCCOCCOCCO	inactive	–
CCn1cc(C(=O)O)c(=O)c2ccc(C)nc21	inactive	–
C=CC(=O)OCC(CO)(COC(=O)C=C)COC(=O)C=C	–	18 µM (active)
CC/C=C\CCOC(=O)C(C)C	inactive	–
Nc1ccn([C@H]2CC[C@@H](CO)O2)c(=O)n1	inactive	–
CC(=O)OCC=C(C)CCC=C(C)CCC=C(C)C	–	33.4 µM (active)
NC(N)=S	inactive	–
CC(=O)C1C(=O)C=C(C)OC1=O (stereo not drawn)	inactive	–
CC(C)CCOC(=O)CC(C)C	inactive	–
CC(C)=CC(=O)O	inactive	–
CCCCCc1cccc(=O)o1	inactive	–
CCO[Si](CCC#N)(OCC)OCC	inactive	–
CC(C)COC(=O)c1ccccc1O	inactive	–
O=C(C=Cc1ccccc1)OCCCc1ccccc1	inactive	–
O=C1CCC(=O)N1	inactive	–
